Measured values: PubChem BioAssay (EPA / NIEHS)
Results filed as inconclusive are left out. Activity calls are given as the source filed them. The calls were made as follows: active = hit-call score of the fitted dose curve at least 0.9, where 1 is the maximum; inconclusive = response in the unintended direction; inactive = score below 0.9.

The compounds below were run on sulfotransferase (SULT2A), SULT2A1 (gene 6822) (assay: CLD_SULT2A_6hr: CellzDirect (CLD) Gene Expression Assay for sulfotransferase (SULT2A) at 6 hours (AID 2283669);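 also: hits raise transcript level above the DMSO vehicle baseline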).
How it was run: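 Primary human hepatocytes from two donor preparations were dosed daily with chemicals or 0.2% DMSO and harvested at 6 h. Transcript induction read by qNPA chemiluminescence, fitted for gain of signal relative to DMSO; morphology-based cytotoxicity annotated.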

Which outcome does the source give for COP(=S)(OC)Oc1ccc([N+](=O)[O-])cc1 here?
Its outcome is “inactive”.

For CCC(C)(NC(=O)c1cc(Cl)c(C)c(Cl)c1)C(=O)CCl (centres undefined), which outcome is on record?
The outcome was “inactive”.

Which outcome does the source give for COC(=O)c1ccccc1S(=O)(=O)NC(=O)N(C)c1nc(C)nc(OC)n1 here?
Its outcome is “inactive”.

Clc1ccccc1-c1nnc(-c2ccccc2Cl)nn1 was tested. Which outcome did it give?
Its outcome is “inactive”.

Which outcome does the source give for CNC(=O)Oc1ccccc1OC(C)C here?
Its outcome is “inactive”.

With COC(=O)c1ccccc1CS(=O)(=O)NC(=O)Nc1nc(OC)cc(OC)n1 as the compound, how does the outcome read?
The outcome was “inactive”.

Which outcome does the source give for CN1CSC(=S)N(C)C1 here?
The outcome was “inactive”.

For CNC(=O)/C=C(\C)OP(=O)(OC)OC, which outcome is on record?
Its outcome is “inactive”.

How did the outcome turn out when C[C@H]1[C@H](c2ccc(Cl)cc2)SC(=O)N1C(=O)NC1CCCCC1 was run?
The outcome was “inactive”.

With CCc1ccc(C(=O)NN(C(=O)c2cc(C)cc(C)c2)C(C)(C)C)cc1 as the compound, how does the outcome read?
Its outcome is “inactive”.

CCOCN(C(=O)CCl)c1c(C)cccc1CC was tested. Which outcome did it give?
Its outcome is “inactive”.

COc1cc(OC)nc(NC(=O)NS(=O)(=O)c2cc(NC=O)ccc2C(=O)N(C)C)n1 was tested. Which outcome did it give?
Its outcome is “inactive”.

How did the outcome turn out when O=C(O)CCCOc1ccc(Cl)cc1Cl was run?
The outcome was “inactive”.

How did the outcome turn out when O=[N+]([O-])/N=C1\NCCN1Cc1ccc(Cl)nc1 was run?
The outcome was “inactive”.

How did the outcome turn out when CC(C)N(C(=O)COc1nnc(C(F)(F)F)s1)c1ccc(F)cc1 was run?
The outcome was “inactive”.

Which outcome does the source give for CCCN(CCC)c1c([N+](=O)[O-])cc(C(F)(F)F)cc1[N+](=O)[O-] here?
The outcome was “inactive”.

Which outcome does the source give for CC1(c2ccc(Oc3ccccc3)cc2)OC(=O)N(Nc2ccccc2)C1=O (centres undefined) here?
The outcome was “inactive”.

N#CN was tested. Which outcome did it give?
The outcome was “inactive”.

With CNC(=O)Oc1cccc(N=CN(C)C)c1 as the compound, how does the outcome read?
The outcome was “inactive”.
